Screening data from PubChem BioAssay.
HT1080-NT tox – kills 2HG-producing HT-1080-NT fibrosarcoma cells; HT-1080-NT fibrosarcoma viability, CellTiter-Glo ATP luminescence, 48 h; Potency, µM (titrated, usually from 46.1 µM), for the others: at the top dose activity, negative = less viability, hits mostly cytotoxic; 360,000 tested, 1.6% active; AID 686970;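 also: NT is the 2HG producing partner of a matched IDH1 knockdown line; 0% = DMSO-treated cells and -100% = media-only wells without cells; nearly all actives have a fitted effect of over 55% in size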
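750 cells/well, RPMI + 5% FBS; 2 h settle, compound pin-transfer, 48 h at 37 degrees C. CellTiter-Glo 10 min RT, luminescence. Normalized to DMSO and media-only wells.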
ATXN2 expr inh – ATXN2 expression inhibition; 360,000 tested, 0.72% active; HEK-293 ATXN2-luciferase reporter, luminescence, 24 h; Potency, µM (titrated, usually from 57 µM), for inactives: top-dose activity change, negative = inhibition, actives largely listed as inhibitors; also: % is scaled to controls: 0 for no effect and ±100 for the full control effect; nearly all actives have a fitted effect of over 55% in size
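qHTS (up to 57 uM final) was run with 24 h compound exposure of reporter cells at 37 °C. Each well was multiplexed: SteadyGlo luminescence measured ATXN2-luciferase expression after a fluorogenic Gly-Phe-AFC viability readout (25 uM final).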
TGFb inhibitor – blocks TGF-b signaling. 410,000 tested, 1.2% active. AID 588855. HepG2 CAGA-GFP TGF-b/SMAD3 reporter, GFP fluorescence, 18 h; TGF-beta stimulated, 500 pg/mL final. Potency, µM (highest dose often 46.1 µM), for inactives: at the top dose activity, negative = inhibition, most hits filed as inhibitors; also: % is scaled to controls: 0 for no effect and ±100 for the full control effect; nearly all actives have a fitted effect of over 65% in size
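GFP signal (ex488/em500-530) from TGF-beta-stimulated HEPG2 CAGA-GFP cells, 500 pg/mL final, 18 h at 37 degrees C in DMEM plus 1% FBS, normalized to unstimulated and DMSO-stimulated controls.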
HepG2 tox – kills HepG2 cells in TGF-b inhibitor counter-screen. HepG2 CAGA-GFP viability, ATP luminescence, 18 h. Potency, µM (series often up to 46.1 µM), for inactives: top-dose activity change, negative = cytotoxicity, most hits filed as cytotoxic. 410,000 tested, 0.76% active. AID 588856
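CellTiter-Glo luminescence gave cytotoxicity after 18 hours at 37 degrees C. The cells were HepG2 CAGA-GFP in 1% FBS DMEM, stimulated with 500 pg/mL TGF-beta after compound addition. %Activity was normalised to no-cell wells (complete cell-killing) and DMSO (no toxicity), and curves were fitted and classified.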
ATXN viability – viability counter-screen for ATXN expression inhibitors | S2 cells (HEK-293 line with an ATXN2-luciferase reporter) viability, CellTiter-Fluor protease fluorescence, 24 h | Potency, µM (highest dose often 56.7 µM), most hits filed as cytotoxic | 400,000 tested, 0.49% active | AID 651635; also: nearly all actives have a fitted effect of over 40% in size
HT1080 IDH1KD tx – HT-1080 IDH1 knockdown cell toxicity (counter line) | HT-1080 IDH1 knockdown viability, ATP luminescence, 48 h | Potency, µM (highest dose often 46.1 µM), for the others: top-dose activity, negative = toxicity, hits mostly cytotoxic | AID 686971 | 360,000 tested, 2% active;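 also: 0% = DMSO wells and -100% = cell-free medium wells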
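After a 2 h attachment period, IDH1KD HT-1080 cells took pin-transferred compound for 48 h at 37 °C; ATP-based luminescence after 10 min room-temperature reagent incubation reported viability.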
* hit, by the source's call; i = inactive; ? = inconclusive; . = not tested or not shown; ! = a repeat was not active; [ ] = dose if it differs, or a comment. Hits are enriched below; roughly 3.9% of the tested compounds scored in any of these assays. Calls follow the shape of the dose curve; as a rule, active = well fitted curve in the direction sought with a large enough effect; inconclusive = small, poorly fitted or top-dose-only effect, or another doubt; inactive = no such curve, though single readings can be large; an effect the other way counts as inactive or inconclusive. Potency is read from the fitted curve at half-maximal effect.

SMILES	HT1080-NT tox	ATXN2 expr inh	TGFb inhibitor	HepG2 tox	ATXN viability	HT1080 IDH1KD tx
CCCNC(=O)C(Cc1ccc(C(F)(F)P(=O)(OCC)OCC)cc1)NC(=O)c1ccc(C#N)cc1 (configuration not stated)	-0.6%	1.7%	-28.8%	-45.5%	i	-0.9%
COc1ccc(-n2cnc3cc(C(=O)N4CCC5(CC4)OCCO5)ccc32)cc1	?	.	-16.5%	-7.4%	i	16.4µM*
COc1cc(/C=C(/C)[N+](=O)[O-])ccc1OCc1ccccc1Cl	8.2µM*	25.1µM*	5.01µM*	7.94µM*	31.6µM*	5.8µM*
O=C(NCc1ccc(Cl)cc1)C1CCN(C(=O)c2cnn(-c3ccccc3)c2-n2cccc2)CC1	.	?	?	-27.8%	i	.
N#CC1=C(N)Oc2c(c(=O)oc3ccccc23)C1c1ccncc1 (configuration not stated)	-2.2%	8.2%	-3.1%	-10.1%	i	-1.8%
O=C(Nc1cccc(C(F)(F)F)c1)C1CCCN1S(=O)(=O)c1cccc2nsnc12 (configuration not stated)	.	?	?	-12.8%	.	.
C[C@@H]1CN([C@@H](C)CO)C(=O)c2c(c3ccccc3n2C)-c2ccccc2CO[C@H]1CN(C)S(=O)(=O)c1ccc(C(F)(F)F)cc1	-3.8%	4.1%	?	-41.3%	i	-0.7%
COc1ccc(-n2nnnc2C(c2ccccc2OC(F)(F)F)N2CCC3(CC2)C(=O)NCN3c2ccccc2)cc1 (configuration not stated)	?	?	11.2µM*	-31.9%	.	16.4µM*
CCc1ccc([C@H]2[C@@H]3C(=O)C[C@@H]4C(=O)N(Cc5ccccc5)C(=O)[C@@H]4[C@@H]3CN2S(=O)(=O)c2ccc(C)cc2)cc1	0.1%	6.8%	?	1.6%	i	5.7%
O=C(/C=C/c1ccccc1)c1c(O)n(CCc2ccccc2)c(=O)[nH]c1=O	-10.7%	-31.4%	2.0%	1.7%	?	-22.5%
Nc1ccc(N=Nc2ccccc2)cc1	-11.6%	0.0%	-9.2%	-5.1%	22.4µM*!	-14.0%
COc1ccc(C)cc1NC(=O)Cn1c(=O)oc2cc(S(=O)(=O)N3CCCCC3)ccc21	.	-11.0%	-23.8%	-33.7%	i	.
COc1ccc2c(c1)CCc1c(C(=O)Nc3c(C)nn(Cc4ccccc4C)c3C)noc1-2	.	0.0%	12.6µM*	-29.9%	?	.
NC(N)=N/N=C/c1cn(-c2ccccc2)nc1-c1cccs1	-29.5%	.	?	11.2µM*	.	-13.0%
CC(=O)c1cccc(NC(=O)CCn2c(=O)oc3ccccc32)c1	-13.6%	13.4%	2.6%	-52.1%	i	10.2%
O=[N+]([O-])/C=C/c1c(Cl)cccc1Cl	?	?	2.82µM*	10µM*	.	?
O=Cc1ccc(O)cc1	.	.	1.5%	10.5%	.	.
Fc1cc(Br)ccc1CBr	.	12.2%	.	.	i	.
CC(C)CCOC(=O)c1c(N)n(CC2CCCO2)c2nc3ccccc3nc12 (configuration not stated)	-16.7%	-13.7%	11.2µM*	-0.3%	i	-8.1%
C=C(C)COc1ccc(-c2n[nH]c(C)c2-c2ccc(Br)cc2)c(O)c1	10µM*	-23.0%	12.6µM*	14.1µM*	.	10µM*
CC1CCN(C(=O)Cn2c3ccccc3c3nc4n(c(=O)c32)CCCS4)CC1	-8.6%	-19.3%	-0.2%	8.7%	?	-5.4%
O=C(CCl)Nc1sccc1C(=O)c1ccccc1	10.3µM*	-31.9%	?	-166.2%	?	?
CN1CCC(N(C)c2nc(-c3ccccc3)nc3ccccc23)CC1	15.8µM*	?	-11.3%	-47.2%	i	-1.9%[9.24 µM]
CC[C@@]1(O)C(=O)OCc2c1cc1n(c2=O)Cc2cc3ccccc3nc2-1	.	0.0193µM*	-20.3%	-39.3%	.	.
C[C@@H]1CN([C@H](C)CO)S(=O)(=O)c2ccc(C#Cc3cccc(F)c3)cc2O[C@@H]1CN(C)C(=O)CN1CCOCC1	-7.9%	?	?	-41.5%	20µM*	-14.0%
SMILES	HT1080-NT tox	ATXN2 expr inh	TGFb inhibitor	HepG2 tox	ATXN viability	HT1080 IDH1KD tx
CCC1(O)C(=O)OCc2c1cc1n(c2=O)Cc2cc3cc(O)ccc3nc2-1 (configuration not stated)	0.731µM*	-74.1%	?	1.0%	.	0.651µM*
Cc1ccc(N/N=C/c2c(O)n(-c3ccccc3)c(=O)[nH]c2=O)cc1	?	-12.2%	-2.4%	21.1%	i	2.91µM*
CC(=O)c1c(O)n(-c2cccc(Cl)c2)c(=O)[nH]c1=O (tested in a mixture with another compound)	13.8%	-13.0%	-2.0%	11.2%	i	14.0%
C=CCC1=C(C)C(OC(=O)C2C(C=C(C)C)C2(C)C)CC1=O (configuration not stated)	.	?	.	.	39.8µM*	.
COc1ccc(Cn2c(N)c(C(=O)NCc3ccco3)c3nc4ccccc4nc32)cc1	-19.1%	-28.3%	?	-57.7%	i	-23.6%
CCOc1cc(CNC2CCCC2)cc(Cl)c1OCc1ccc(F)cc1	?	22.4µM*	?	11.2µM*	28.2µM*	?
CC(=O)Nc1cc(-c2ccc(C(=O)NC3CC3)cc2)cn2c(-c3ccc(F)c(Cl)c3)cnc12	?	0.0%	?	-6.6%	i	18.4µM*
